From PubChem BioAssay AID1508608 (The Scripps Research Institute Molecular Screening Center, 2020) come the findings set out here.

Structures are written as SMILES. Hit rate of the full screen: of about 2,300 compounds, about 20 (0.9%) were called active. This excerpt belongs to a sample that is enriched for actives. A number with no mark means an inactive call.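 The calls were made as follows: active = mean activation across replicates above 26.72%, the hit cutoff set for this confirmation screen; inactive = the rest.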

Chain of G-protein coupled receptor 151 (Homo sapiens) (Q8TDV0 whole entry, looked up): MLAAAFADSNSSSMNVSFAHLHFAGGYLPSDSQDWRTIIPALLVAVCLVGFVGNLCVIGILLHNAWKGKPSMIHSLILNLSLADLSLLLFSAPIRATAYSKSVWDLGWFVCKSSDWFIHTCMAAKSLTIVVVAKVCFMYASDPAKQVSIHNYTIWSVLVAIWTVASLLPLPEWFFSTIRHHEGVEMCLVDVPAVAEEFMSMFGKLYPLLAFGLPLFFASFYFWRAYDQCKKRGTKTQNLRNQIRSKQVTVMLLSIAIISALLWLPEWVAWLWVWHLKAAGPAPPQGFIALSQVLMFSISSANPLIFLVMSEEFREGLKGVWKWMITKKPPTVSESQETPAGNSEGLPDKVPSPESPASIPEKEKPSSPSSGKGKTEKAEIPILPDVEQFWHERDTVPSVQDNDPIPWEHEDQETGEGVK

This assay has as its target G-protein coupled receptor 151 (Homo sapiens) (UniProt Q8TDV0). Briefly: GPR151 activators, triplicate retest, confirmation, cell-based, PathHunter beta-arrestin, luminescence, set 2 (AID 1508608).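 Also: 0% = plate median of compound wells and 100% = EA reagent high control.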 To be noted: GPR151 PathHunter beta-arrestin cells, 90 min, at 11.2 µM, stronger effect = higher value, 100% = signal from added EA reagent.
`COc1ccc(CCNc2ccnc(Nc3ccc(N4CCOCC4)cc3)n2)cc1`: the activation is 28.5% (active). In the case of `CC(=O)c1cccc(NC(=O)Oc2ccccc2)c1` it was 2.16%. As for `O=C(O)c1c(CNCCCSC2CCCCC2)c2ccccc2n1Cc1ccccc1`, the activation was 3.46%. As for `CCC(C)NC(=O)c1cc(=O)[nH]c2ccc(Br)cc12` (centres undefined), the activation is 88.5% (active). In the case of `O=C(Cn1c(=O)n(Cc2ccccc2Cl)c(=O)c2cccnc21)Nc1ccc(F)cc1` it was -1.3%; in that of `COc1ccc2c(c1)N(C)/C(=c1/s/c(=c3/sc4nc5ccccc5n4c3=O)n(C)c1=O)S2`, 5.91%.

Consider `COc1ccc(/C=c2\sc3ncnn3c2=O)c(OC)c1`, for which the activation is 1.55%. Turning to `CCOc1ccc(C(=O)Nc2nc(-c3ccc(CC)cc3)cs2)cc1`, the activation was 4.71%. To `Cc1ccccc1OCC(=O)Nc1ccc(N2C(=O)c3ccc([N+](=O)[O-])cc3C2=O)cc1` belongs 6.85%. As for `COc1ccc(S(=O)(=O)NC(N)=NCCc2ccccc2OC)cc1`, the activation is 0.59%. To `COC(=O)C1(C(F)(F)F)N=C2C=C(C)C=CN2C(c2ccc(C)cc2)=N1` (centres undefined) belongs 3.12%; to `Cc1nnc(Nc2cccc(F)c2)[nH]c1=O`, -3.86%; to `CC[C@@H](C(=O)C(C)[C@@H](O)[C@H](C)CCc1ccc(C)c(O)c1C(=O)O)C1OC(CC)(C2CC[C@](O)(CC)[C@H](C)O2)C[C@@H]1C` (some centres undefined), 83.1% (active).

In the case of `COCCCNC(=O)c1csc2c1CCCC2`, the activation is -6.29%. To `CC(=O)NN1C(=O)c2ccc(Oc3ccc4c(c3)C(=O)N(NC(C)=O)C4=O)cc2C1=O` belongs 1.35%; to `CCCCOC(=O)c1ccc(N2C(=O)c3cccc([N+](=O)[O-])c3C2=O)cc1`, -3.4%. For `CN(C)c1ccc(CNCCC2CCOC(C)(C)C2)cc1` (centres undefined), the activation is 0.83%. For `CCCCOC(=O)N1CCOCCOCCN(C(=O)OCCCC)CCOCCOCC1`, the activation was -4.43%. Turning to `CC(=O)NCC(=O)N1CCC(c2nc(-c3ccncc3)ncc2-c2cccc(C)c2)CC1`, the activation was 0.35%. On to `CCC(C)NC(=O)C1CCN(S(=O)(=O)N2CCOCC2)CC1` (centres undefined), for which the activation was 7.37%. As to `CCCN(C(=O)Cc1nc(-c2ccc(OC)cc2)no1)c1ccccc1C`, the activation is -0.07%. Turning to `CC1CC(C)CN(C(=O)c2ccc(NCc3cccs3)c(S(=O)(=O)Nc3cc(F)ccc3F)c2)C1` (centres undefined), the activation is 3.31%. In the case of `Cc1ccc(C2=N/C(=C\c3cccc(C(F)(F)F)c3)C(=O)O2)cc1[N+](=O)[O-]` it was 3.7%.

For the compound `CCN(CC)S(=O)(=O)c1ccc(C(=O)Nc2nc3ccc([N+](=O)[O-])cc3s2)cc1`, the activation was 2.56%.

On to `COc1ccc(CCn2c(-c3ccc(Cl)cc3)csc2=Nc2ccc(F)cc2)cc1OC`, for which the activation is 2.13%. In the case of `Nc1ccccc1-c1nnn(CC(=O)Nc2ccc(Cl)cc2)n1` it was -3.19%. For the compound `CCC(C)NC(=O)c1ccc(-n2c(=S)[nH]c3ccccc3c2=O)cc1` (centres undefined), the activation is 7.03%.

As to `Clc1nc(NCc2ccccc2)c2ncn(-c3ccccc3)c2n1`, the activation is -0.22%. To `CCC1CN(CCNC(=O)c2scc3c2OCCO3)Cc2cc(OC)ccc2O1` (centres undefined) belongs 6.33%; to `O=C(c1ccco1)N1CCN(C(=O)C2(S(=O)(=O)c3ccc(Cl)cc3)CC2)CC1`, 4.46%.

On to `N/C(=N\OC(=O)CCCN1C(=O)c2ccccc2C1=O)c1ccccn1`, for which the activation is 10.3%. Turning to `Cc1ccc(Cl)cc1Nc1cc(N2CCOCC2)c2nonc2c1[N+](=O)[O-]`, the activation is 3.43%. With `CCOc1ccc(NC(=O)/C(C#N)=C/c2c[nH]c3ccccc23)cc1`, the activation is 1.37%. To `CCCOc1ccc(C2C3=C(CC(C)(C)CC3=O)N(CC(=O)O)C3=C2C(=O)CC(C)(C)C3)cc1OCC` belongs 4.15%; to `CCc1ccc(C2=CC(c3ccc(OC)c(OC)c3)n3ncnc3N2)cc1` (centres undefined), 0.38%; to `Cc1ccc(-n2ncc3c(NCc4ccco4)ncnc32)c(C)c1`, 2.13%. In the case of `COC(=O)C1=C(C)NC(=O)NC1c1cc(OC)ccc1OC` (centres undefined) it was 0.35%; in that of `COc1ccc(CCN2C(=O)c3cccnc3C2=O)cc1OC`, 2.67%; in that of `Cn1ncc2c(NCCc3ccc(Cl)cc3Cl)ncnc21`, 27.9% (active). In the case of `O=C(CSc1nnc(Cc2cc(=O)[nH]c(=O)[nH]2)n1-c1ccccc1)NC1CCCC1`, the activation was 2.56%. In the case of `Cc1nn(-c2ccccc2)c(Cl)c1/C=N\O`, the activation was 1.25%. For the compound `CC(=O)c1ccc(N2C(=O)c3ccc(Oc4ccc([N+](=O)[O-])cc4[N+](=O)[O-])cc3C2=O)cc1`, the activation is -8.73%. For `Cc1sc2ncn(CC(=O)Nc3ccc(Oc4ccc(Cl)cc4)cc3)c(=O)c2c1C`, the activation was 2.02%. To `CCCc1cc(=O)n2[nH]c(NCc3cccc(OC)c3)nc2n1` belongs -0.18%; to `COc1ccc(NC(=O)c2cc3c(CO)cnc(C)c3oc2=N)cc1Cl`, -0.43%; to `COc1ccc(CCNC(=O)/C=C\C(=O)O)cc1OC`, 1.57%.

On to `N/C(=N\c1nc(=O)c2ccccc2s1)NC(=O)c1cccc(Br)c1`, for which the activation is 0.6%. Consider `COc1ccc(-c2nc(Nc3ccccc3F)c3ccccc3n2)cc1OC`, for which the activation was 8.64%. In the case of `c1ccc(Oc2nc(NC3CC3)c3ncn(-c4ccsc4)c3n2)cc1` it was 38.7% (active). To `CCOC(=O)C1=NN=C2C(=O)N(c3ccccc3)C(=O)C12` (centres undefined) belongs 0.79%; to `CN1CCN(C(CNS(=O)(=O)c2ccccc2)c2cccnc2)CC1` (centres undefined), -1.58%.

For the compound `CCN(CC)C(=O)CN(c1ccccc1)S(=O)(=O)c1ccc(C)cc1`, the activation is 4.39%. Turning to `COc1ccc(-n2nc3c(c2NC(=O)c2c(F)cccc2F)CS(=O)(=O)C3)cc1`, the activation was -1.16%.

Consider `COc1ccc(C(=O)NCC2CCCN2S(=O)(=O)c2cccs2)cc1OC` (centres undefined), for which the activation is -1.78%. To `Cc1ccc(S(=O)(=O)N(CC(=O)N2CCOCC2)CC(=O)N2CCOCC2)cc1` belongs 7.51%. To `COc1ccc(C)cc1NC(=O)c1sc2ncn(CC(=O)Nc3ccc(C)c(Cl)c3)c(=O)c2c1C` belongs -0.16%; to `O=C1C2CCCN2C(c2ccco2)N1c1ccc(F)cc1` (centres undefined), 2.43%; to `O=C(CCC(=O)Nc1ccc(F)cc1)N/N=C/c1cccc([N+](=O)[O-])c1`, 4.76%.

Take `CCCOC(=O)CSC1=C(C#N)C(c2ccco2)C(C(=O)Nc2ccc(Cl)cc2)=C(C)N1` (centres undefined): the activation is -4.25%.

Consider `Cc1cccc(N(CCCN2C(=O)c3cccc4cccc(c34)C2=O)C(=O)c2cccs2)c1`, for which the activation was 2.61%. To `COc1ccccc1OCC(=O)n1nc(C)cc1C` belongs -1.85%; to `Cc1ccc([N+](=O)[O-])cc1NC(=O)C1C2/C=C\CCCCC21` (centres undefined), 0.67%. In the case of `Cc1ccc(O)c(NC(=O)COCc2cc(-c3ccc(F)cc3)on2)c1` it was -1.43%; in that of `CC1CCCN(C(=O)C(=O)N2CCCC(C)C2)C1` (centres undefined), 3.28%; in that of `COc1ccc(C(=O)NC(C)c2csc(C)n2)cc1OC1CCN(C(C)=O)CC1` (centres undefined), 1.6%.

Turning to `COc1ccc(NC(=O)C(C)N(c2ccc(Oc3ccccc3)cc2)S(C)(=O)=O)cc1` (centres undefined), the activation was 1.83%. To `O=C1CSc2ccc(C(=O)N3CCc4ccccc4C3)cc2N1` belongs -0.36%. For `O=C(c1ccccc1)c1cc2cc(Cl)ccc2oc1=O`, the activation is 1.99%. To `Cc1cc(Nc2ccc(N3CCOCC3)cc2)nc(Nc2ccc(-n3ccnc3)cc2)n1` belongs 17.5%. In the case of `CCN(CC)CCNC(=O)CNC(=O)c1nn(-c2ccc(OC)cc2OC)c(=O)c2ccccc12` it was -4.28%; in that of `Cc1ccc(NC(=O)c2ccccc2F)c(Br)c1`, -2.79%. To `COC(=O)c1cc(Nc2ncnc3c2cnn3-c2ccc(Cl)cc2)cc(C(=O)OC)c1` belongs 5.3%.

On to `COc1cccc(CC(=O)NCC2CC(Cc3ccc(F)cc3)=NO2)c1` (centres undefined), for which the activation is -4.37%. In the case of `CCCc1c(C)nc2c(C(=O)NCc3ccc(F)cc3)c[nH]n2c1=O` it was 4.27%; in that of `O=C(O)c1ccc(Sc2ccc(Br)cc2)c([N+](=O)[O-])c1`, -1.52%; in that of `O=C(O)CNC(=O)/C=C/c1ccccc1Cl`, -5.28%. For `CCOC(=O)c1ccc(CN(Cc2c(Cl)cccc2Cl)S(=O)(=O)c2cccc([N+](=O)[O-])c2)cc1`, the activation was 0.8%. In the case of `COc1cc(Nc2ccnc(Nc3ccc(N4CCOCC4)cc3)n2)cc(OC)c1OC` it was 4.44%; in that of `CC1=C(C(=O)NCCN2Cc3ccccc3OC(c3ccccc3F)C2)OCCO1` (centres undefined), 2.76%; in that of `COc1ccc(C(=O)N(c2ccc(C)cc2)S(=O)(=O)c2ccc(C)cc2)cc1OC`, 6.29%.

With `O=C(Nc1cc(C(F)(F)F)ccc1Cl)c1ccc(C(=O)C(=O)c2ccccc2)cc1`, the activation is -1.66%. In the case of `Cc1sc2c(c1C)c(=O)n(CCc1ccccc1)c(=O)n2CC(N)=O` it was -0.97%; in that of `COc1ccc(/C=C\C23N(Cc4ccccc4)C(=O)CN2c2ccccc2C3(C)C)cc1` (centres undefined), -0.33%; in that of `O=C1NC(=O)C(=Cc2ccc(-c3ccc(O)c([N+](=O)[O-])c3)o2)C(=O)N1`, -2.55%. For the compound `CCN(CC(=O)N1CCCCC1)S(=O)(=O)c1ccc(Cl)cc1`, the activation was -5.3%. `CCCc1[nH]n(-c2ccc(F)cc2)c(=O)c1C=Nc1ccc(OCC)cc1`: the activation was -1.39%. In the case of `COc1ccc(CCNC(=O)Cn2ncn3cccc3c2=O)cc1OC` it was 3.19%; in that of `COc1cc(C2=N/C(=C\c3cccc(F)c3)C(=O)O2)cc(OC)c1OC`, 0.44%. Consider `Cn1nc2c(c1C(=O)NCC1CC(Cc3cccc(F)c3)=NO1)CCCC2` (centres undefined), for which the activation is -2%.
